The source of these data is the supplement of paper PMC4206467.

The subject of this assay is Perkinsus marinus PRA240. The assay is described as follows: ATP content (proliferation) relative to DMSO control; higher = more parasite growth (less inhibition). The following applies: 20 µM; 4 days. Here is the method:
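Perkinsus marinus PRA240 trophozoites (2-5x10^6 cells/ml, 100 µl, 96-well) were exposed once to MMV Malaria Box compounds at 20 µM (0.1% DMSO) in triplicate. ATP content (ATPlite bioluminescence) was read at day 4 post-exposure and normalised to DMSO + cells control wells (100% activity). Compounds were identified by joining plate and well to the Malaria Box list.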
As for `Cc1cc(NC(=O)c2cccc(C(F)(F)F)c2)n(-c2nc(-c3ccc4c(c3)OCO4)cs2)n1`, the ATP content turned out to be 144%.

In turn, `Cc1cc(Nc2ccc(OCc3ccccc3)cc2)nc2cc(O)ccc12` yielded an ATP content of 4.92%.

As for `CCCCC(O)(c1ccc(Cl)cc1)C(CN1CCOCC1)c1ccc(Cl)cc1` (stereo not drawn), the ATP content is 131%.

Molecule `CC1CCCCN1CCCNC(=O)c1ccc2c(c1)sc1nc(-c3ccc(F)cc3)cn12` (stereo not drawn) yielded an ATP content of 133%.

On to `COc1ccc(C2C(C(=O)Nc3cccc(OC)c3)c3ccccc3C(=O)N2C2CCCCC2)cc1` (stereo not drawn), for which the ATP content worked out at 94.3%.

Take `CCN(CC)CCNc1ccnc2cc3ccccc3cc12`: the ATP content worked out at 107%.

`N=c1n(CCN2CCCCC2)c2ccccc2n1CC(=O)c1ccc(Cl)c(Cl)c1` registered an ATP content of 111%.

For the molecule `COc1cc(SC)ccc1C(=O)N1CCCC(C)C1` (stereo not drawn), the ATP content amounted to 134%.

As to `CCCCNCC(O)(c1ccc(Cl)cc1)c1ccc(Cl)cc1`, the ATP content turned out to be 103%.

Molecule `Cc1ccc(Cn2c(N3CCC(C(=O)NCc4cccs4)CC3)nc3ccccc32)cc1` showed an ATP content of 106%.

`CC(C)(C)c1ccc2c(c1)CN(Cc1ccc(Cl)cc1)CO2` showed an ATP content of 107%.

In turn, `CCOc1ccc(N2C(N)=NC(N)=NC2(C)C)cc1` displayed an ATP content of 114%.

Molecule `CCOc1cc2c(cc1OCC)C(c1cc(Cl)c(O)c(OCC)c1)NCC2` (stereo not drawn) showed an ATP content of 97.3%.

On to `Cc1ccc(C)c(-c2csc(Nc3ccc(C)c(C)c3)n2)c1`, for which the ATP content was 93.6%.

`Clc1ccc2c(N3CCCC3)ccnc2c1` had an ATP content of 91%.

With `OCCNc1nc(Nc2ccc(Cl)c(Cl)c2)nc2ccccc12`, the ATP content came out at 28.8%.

`FC(F)(F)c1cccc(Nc2nc3ccccc3nc2Nc2cccc(C(F)(F)F)c2)c1` returned an ATP content of 155%.

Molecule `O=C1c2ccc3c4c(ccc(c24)C(=O)N1CCCCO)C(=O)N(CCCCO)C3=O` registered an ATP content of 50.5%.

As for `CC1CC2=C(CC1CNCCCN(C)C)C(C)(C)CCC2` (stereo not drawn), the ATP content was determined as 119%.

With `CCn1c2c(c(=N)c3c1CCC3)CCCC2`, the ATP content amounted to 96.7%.

`FC(F)(F)c1ccc(Nc2nnnc3ccccc23)cc1`: the ATP content stood at 44%.

Take `COc1ccc(C2Sc3ccccc3N=C3C2=C(O)c2ccccc23)cc1` (stereo not drawn): the ATP content amounted to 46.2%.

For `CCCN(CCC)CCCNC(=O)c1cc2c(-c3ccc(OC)c(OC)c3)nn(C)c2s1`, the ATP content was determined as 80.3%.

In turn, `Nc1ccc(-c2nc3cc(Cc4ccc5[nH]c(-c6ccc(N)cc6)nc5c4)ccc3[nH]2)cc1` had an ATP content of 135%.

With `Cc1ccc(-c2nc3ccccc3o2)cc1NCc1cc(Cc2ccccc2)ccc1O`, the ATP content stood at 77.3%.

Take `c1ccc(CNc2nc(Nc3ccccc3)nc3ccccc23)cc1`: the ATP content turned out to be 75.4%.

With `CC(C)(C)c1ccc(C(=O)Nc2c3c(nn2-c2cccc(Cl)c2)CSC3)cc1`, the ATP content was 147%.

Molecule `N=c1c2ccccc2nnn1-c1cccc(C(F)(F)F)c1` displayed an ATP content of 67.7%.

Molecule `O=C(Nc1ccc(N2CCCCC2)c(Cl)c1)c1ccc(Br)o1` returned an ATP content of 33.7%.

In the case of `CC(C)(C)CC(C)(C)NCC(O)COc1ccc2c(c1)CCC2` (stereo not drawn), the ATP content turned out to be 114%.

On to `CCCCN(CCCC)S(=O)(=O)c1ccc(NC(=O)c2ccco2)cc1`, for which the ATP content is 43.3%.

`COc1ccc2c(c1)C1(Nc3ccccc3-c3nc4ccccc4n31)C(=O)N2` (stereo not drawn) displayed an ATP content of 113%.

The molecule `CC1CC(C)CN(C(=O)c2ccc(Cl)cc2Cl)C1` (stereo not drawn) displayed an ATP content of 135%.

In the case of `Cc1ccc(C(=O)c2oc3ccc4c(C)cc(=O)oc4c3c2C)cc1`, the ATP content came out at 123%.

In turn, `O=C(Nc1ccccc1O)c1ccc(Oc2cccc(C(=O)Nc3ccccc3O)c2)cc1` yielded an ATP content of 30.4%.

For the molecule `CCOc1ccccc1CNC(=O)C1c2ccccc2C(=O)N(CC(C)C)C1c1cccs1` (stereo not drawn), the ATP content was found to be 78.8%.

Molecule `O=C(CCl)NCCOc1ccc(Cl)cc1Cl` came in with an ATP content of 99.9%.

`Oc1ccc(Cl)cc1CNc1nc2ccccc2[nH]1` displayed an ATP content of 49.7%.
